How the values were obtained:
Conditions in all cases: concentration: 1 μM, replicates: in singlicate; n = 1
BTK = system: BTK
BUB1 = system: BUB1
CAMK1B = system: CAMK1B
CAMK1D = system: CAMK1D
CAMK1G = system: CAMK1G
CAMK1 = system: CAMK1
CAMK2A = system: CAMK2A
CAMK2B = system: CAMK2B
CAMK2D = system: CAMK2D
CAMK2G = system: CAMK2G
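Further: KINOMEscan kinase panel screen.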

| SMILES | %Inh (BTK) [%] | %Inh (BUB1) [%] | %Inh (CAMK1B) [%] | %Inh (CAMK1D) [%] | %Inh (CAMK1G) [%] | %Inh (CAMK1) [%] | %Inh (CAMK2A) [%] | %Inh (CAMK2B) [%] | %Inh (CAMK2D) [%] | %Inh (CAMK2G) [%] |
| --- | --- | --- | --- | --- | --- | --- | --- | --- | --- | --- |
| Nc1nccc(-c2c(-c3ccc(F)cc3)ncn2C2CCN(Cc3ccccc3)CC2)n1 [SB-219980] | 0 | 38 | 56 | 0 | 0 | 12 | 0 | 0 | 0 | 0 |
| COc1ccc(Nc2nccc(-c3ccc(NC(=O)c4cc5cc(F)ccc5[nH]4)cc3)n2)cc1 [GSK1229496] | 0 | 29 | 26 | 0 | 6 | 0 | 0 | 0 | 3 | 34 |
| COc1nccc(-c2c(-c3ccc(F)cc3)ncn2CCCN2CCOCC2)n1 [SB-282852] | 33 | 0 | 29 | 0 | 0 | 0 | 0 | 0 | 0 | 0 |
| Cc1nccc(-c2c(-c3ccc(F)cc3)ncn2CCCN2CCOCC2)n1.Cl [SB-282975] | 6 | 0 | 0 | 0 | 0 | 0 | 0 | 0 | 7 | 0 |
| CSc1ccc(-c2nc3n(c2-c2ccncc2)CCC3)cc1 [SKF-105561] | 0 | 90 | 0 | 15 | 0 | 0 | 0 | 0 | 0 | 0 |
| Fc1ccc(-c2nc3n(c2-c2ccncc2)CCS3)cc1 [GI98581] | 0 | 53 | 31 | 1 | 0 | 0 | 0 | 0 | 3 | 14 |
| CC(C)c1ccc(O)cc1Nc1ccnc2ccc(C(F)(F)F)cc12 [GW482059] | 0 | 13 | 27 | 0 | 0 | 0 | 0 | 0 | 0 | 1 |
| O=C(Nc1n[nH]c2nc(-c3cccs3)c(Br)cc12)C1CCCC1 [SB-743341] | 26 | 0 | 0 | 16 | 0 | 18 | 9 | 12 | 2 | 0 |
| CC(C)c1cc(-c2ccc3c(N)n[nH]c3c2)nc(N)n1 [GSK2250882] | 0 | 60 | 0 | 23 | 6 | 21 | 0 | 0 | 8 | 23 |
| CNC(=O)c1ccc(C)c(-n2c(C)cc(OCc3ccc(F)cc3F)c(Br)c2=O)c1 | 0 | 0 | 0 | 0 | 0 | 0 | 0 | 0 | 0 | 0 |
| Nc1cccc(-c2ccc3c(N)n[nH]c3c2)n1 [GSK2192730] | 0 | 0 | 0 | 30 | 9 | 29 | 0 | 0 | 20 | 31 |
| O=c1cc(N2CCOCC2)nc2n(Cc3ccccc3F)ccn12 [GSK2297428] | 0 | 0 | 0 | 16 | 5 | 15 | 0 | 0 | 7 | 15 |
| COC(=O)C(NC(=O)NC1CCN(c2ccnc(Nc3ccc(F)cc3)n2)C1)c1ccccc1 (stereo not shown) [GSK1379712] | 18 | 37 | 35 | 5 | 0 | 9 | 0 | 0 | 11 | 19 |
| Cc1ccc(NC(=O)c2ccc(Cl)cc2)cc1-c1ccc(C(=O)Nc2ccncc2)cc1 [GSK1398467] | 0 | 47 | 4 | 0 | 9 | 4 | 100 | 86 | 10 | 12 |
| COC(=O)c1cccc(NC(=O)NC2CCN(c3ccnc(Nc4ccc(F)cc4)n3)C2)c1 (stereo not shown) [GSK1379725] | 0 | 0 | 16 | 0 | 0 | 0 | 0 | 0 | 0 | 0 |
| CC(=O)c1c(C)c2cnc(Nc3ccc(N4CCNCC4)cn3)nc2n(C2CCCC2)c1=O | 0 | 0 | 0 | 2 | 0 | 0 | 0 | 0 | 0 | 0 |
| CCCCc1nn2ncccc2c1-c1ccnc(NC2CC2)n1 [GW684374] | 0 | 91.3 | 12 | 5 | 9 | 9 | 0 | 0 | 12 | 7 |

| SMILES | %Inh (BTK) [%] | %Inh (BUB1) [%] | %Inh (CAMK1B) [%] | %Inh (CAMK1D) [%] | %Inh (CAMK1G) [%] | %Inh (CAMK1) [%] | %Inh (CAMK2A) [%] | %Inh (CAMK2B) [%] | %Inh (CAMK2D) [%] | %Inh (CAMK2G) [%] |
| --- | --- | --- | --- | --- | --- | --- | --- | --- | --- | --- |
| O=C1NC(=O)C(c2ccc(Cl)cc2)=C1Nc1ccc(O)cc1 [SB-340867] | 0 | 0 | 0 | 99.8 | 0 | 100 | 0 | 0 | 0 | 6 |
| Cc1ccc(NC(=O)Nc2ccc(Cl)cc2)cc1-c1ccc(C(=O)Nc2ccncc2)cc1 [GSK1398472] | 0 | 43 | 34 | 13 | 0 | 10 | 0 | 0 | 0 | 13 |
| CCn1c(-c2c(N)noc2C)nc2cnccc21 [SB-737856] | 0 | 20 | 0 | 0 | 0 | 0 | 0 | 0 | 0 | 0 |
| Cc1ccccc1-c1cc(-c2c[nH]nc2-c2ccccn2)ccn1 [GW680061] | 3 | 35 | 0 | 16 | 0 | 9 | 0 | 0 | 0 | 11 |
| Cn1cncc1-c1cc2c(Nc3ccc(OCc4ccccc4)cc3)ncnc2cn1 [GW281179] | 0 | 34 | 25 | 14 | 0 | 20 | 0 | 0 | 12 | 36 |
| CS(=O)(=O)CCNCc1nc(-c2ccc3ncnc(Nc4ccc5c(cnn5Cc5ccccc5)c4)c3c2)cs1.Cl.Cl [GW569716] | 20 | 49 | 0 | 9 | 0 | 11 | 0 | 0 | 6 | 16 |
| O=C1NC(=O)C(c2ccc(Cl)cc2)=C1Nc1cccc(Cl)c1 [SB-317651] | 0 | 0 | 3 | 4 | 0 | 0 | 0 | 0 | 0 | 0 |
| Nc1ncnc2occ(-c3ccc4c(c3)CCN4C(=O)Cc3cc(F)ccc3F)c12 [GSK2645446] | 0 | 0 | 0 | 8 | 9 | 6 | 0 | 0 | 14 | 20 |
| COC(=O)C(Cc1ccccc1)NC(=O)NC1CCN(c2ccnc(Nc3ccc(F)cc3)n2)C1 (stereo not shown) [GSK1379714] | 30 | 32 | 34 | 4 | 9 | 2 | 0 | 0 | 8 | 24 |
| Cl.Cl.Cl.N#Cc1ccc(CCNc2nccc(-c3cccc(CN4CCNCC4)c3)n2)cc1 [GSK2137462] | 0 | 0 | 0 | 29 | 24 | 31 | 11 | 3 | 28 | 27 |
| O=c1cc(N2CCOCC2)nc2n(Cc3cccc(Cl)c3Cl)c3ccccc3n12 [GSK2299009] | 0 | 0 | 34 | 36 | 13 | 43 | 0 | 0 | 21 | 33 |
| NS(=O)(=O)c1cccc(N/C=C2\C(=O)Nc3ccc(S(=O)(=O)Cc4c(Cl)cccc4Cl)cc32)c1 [GSK398099] | 0 | 34 | 23 | 17 | 26 | 27 | 0 | 0 | 26 | 16 |
| CNCc1ccc2nc(NC(=O)c3ccc(C(C)(C)C)cc3)cn2c1 | 32 | 26 | 33 | 1 | 0 | 1 | 4 | 2 | 1 | 12 |
| CC[C@@H]1CO[C@H](C(=O)Nc2ccccc2)CN1c1cc(-c2ccc3c(N)n[nH]c3c2)nc(NC)n1 [GSK2376236] | 0 | 0 | 29 | 19 | 13 | 7 | 0 | 0 | 21 | 6 |
| Cc1ccc(NC(=O)Nc2ccc(Cl)c(C(F)(F)F)c2)cc1-c1ccc(C(=O)Nc2ccncc2)cc1 [GSK1398470] | 0 | 9 | 2 | 15 | 12 | 17 | 0 | 4 | 13 | 25 |
| COc1ccc(Nc2nccc(N3CCC(NC(=O)C(C)c4ccc(Cl)cc4)CC3)n2)cc1 (stereo not shown) [GSK1379812] | 0 | 6 | 32 | 23 | 13 | 25 | 0 | 0 | 14 | 36 |
| O=C(Nc1n[nH]c2nc(-c3cccs3)c(Br)cc12)C1CC1 [SB-735297] | 0 | 0 | 0 | 0 | 0 | 0 | 100 | 100 | 10 | 11 |
